In PubChem BioAssay AID602396 (The Scripps Research Institute Molecular Screening Center, 2012):
Among all 360,000 compounds or so, about 460 (0.13%) were called active. Only a selection was taken, and actives are over-represented in it overall. Unmarked numbers belong to inactive results.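 The calls were made as follows: active = inhibition above the mean inhibition of all tested compounds plus 3 SD (cut at about 73% in these data); inactive = the rest.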

The molecules below were run against Nuclear receptor subfamily 5 group A member 2 (Homo sapiens) (UniProt O00482) (assay: LRH-1 (NR5A2) inverse agonists, primary screen, cell-based, luminescence, HEK293T, StAR-luciferase reporter (AID 602396;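 also: 0% = DMSO wells and 100% = reporter-only cells lacking LRH-1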)). Details: LRH-1 transfected, 24 h, at 3.6 µM, stronger effect = higher value.
Nuclear receptor subfamily 5 group A member 2 (Homo sapiens), sequence (O00482 whole entry, looked up): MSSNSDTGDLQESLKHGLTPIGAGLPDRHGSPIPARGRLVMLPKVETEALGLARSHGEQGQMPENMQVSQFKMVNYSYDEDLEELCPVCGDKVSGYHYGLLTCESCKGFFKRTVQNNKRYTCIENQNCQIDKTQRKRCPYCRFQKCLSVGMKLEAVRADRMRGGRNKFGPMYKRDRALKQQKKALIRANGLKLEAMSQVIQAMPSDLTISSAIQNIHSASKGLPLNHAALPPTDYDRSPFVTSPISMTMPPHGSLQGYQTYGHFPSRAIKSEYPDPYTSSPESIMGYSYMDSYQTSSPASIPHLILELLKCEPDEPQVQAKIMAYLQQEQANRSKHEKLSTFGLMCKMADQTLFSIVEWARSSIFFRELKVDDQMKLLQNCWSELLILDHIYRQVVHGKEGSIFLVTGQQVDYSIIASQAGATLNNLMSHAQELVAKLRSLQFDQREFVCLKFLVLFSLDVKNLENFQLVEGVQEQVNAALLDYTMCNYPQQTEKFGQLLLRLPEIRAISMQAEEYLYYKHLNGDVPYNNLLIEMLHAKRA

Row | Structure (SMILES) | inhibition
1 | COc1ccc(OC)c(CCNC(=O)c2nn(C)c3c2CS(=O)(=O)c2ccccc2-3)c1 | 7.08%
2 | CCC1OC(C2CC2)CC2=C1C(=O)OC(C)(C)O2 (stereo unspecified) | -31.2%
3 | CCCCCCCC[n+]1cccc(C(=O)N2c3c(nc(N)[nH]c3=O)NC(C)C2C)c1 (stereo unspecified) | 4.18%
4 | Cc1cc(=O)cc(C)[nH]1 | 3.47%
5 | COc1ccc(C2(C)ON(c3ccccc3C(F)(F)F)C2=O)cc1 (stereo unspecified) | -1.81%
6 | CN(C)S(=O)(=O)c1ccc(Oc2ccc(S(=O)(=O)N(C)C)cc2)cc1 | 26%
7 | COc1ccc(N(C(=O)c2ccc(C)cc2)S(=O)(=O)c2cccs2)cc1 | 2.34%
8 | CCOc1ccc(CCNC(=O)COC(=O)c2ccc(C)c(S(=O)(=O)N3CCOCC3)c2)cc1OCC | -2.87%
9 | Cc1ccc(CNC(=O)C2CCCN2S(=O)(=O)c2ccc3c(c2)C(C)(C)C(=O)N3C)cc1 (stereo unspecified) | 4.35%
10 | CC1CCCCC1NC(=O)CO/N=C/c1ccc(OC(F)F)cc1 (stereo unspecified) | 6.95%
11 | Cc1ccccc1/[N+]([O-])=C/c1ccncc1 | 13%
12 | Cc1ccc(-c2noc(C3CCCN(C(=O)c4cccc(Cl)c4)C3)n2)o1 (stereo unspecified) | -49.4%
13 | CCOc1cc(C(=O)Nc2c(C)ccc3nsnc23)cc(OCC)c1OCC | 5.78%
14 | COc1ccc(S(=O)(=O)N2CCCCC2)cc1NC(=O)C1CC(=O)N(c2ccc3c(c2)OCCO3)C1 (stereo unspecified) | 8.99%
15 | Cc1ccc(CNC(=O)C2CCCN(S(C)(=O)=O)C2)cc1 (stereo unspecified) | 14.4%
16 | COc1ccccc1-n1ccnc(SCC(=O)NC2CCCCC2)c1=O | 1.62%
17 | Cc1ccsc1C(=O)OCC(=O)c1cc(C)n(CC2CCCO2)c1C (stereo unspecified) | 80.7% (active)
18 | CC(=O)Nc1ccc(SC[C@H](Cc2ccccc2)N2CC[C@@H](C)CCC2=O)cc1 | -2.81%
19 | CC(=O)Nc1ccc(NC(=O)CSc2nnnn2-c2ccccc2F)cc1 | 3.27%
20 | Cc1cc(NC(=O)COC(=O)/C=C/c2ccc(C)o2)no1 | -7.21%
21 | COC(=O)c1cn(C)c2ccc(S(=O)(=O)N3CC(C)CC(C)C3)cc2c1=O (stereo unspecified) | -9.25%
22 | C=CCn1c(CNS(=O)(=O)c2ccc(Br)cc2)nnc1SC | -25.5%
23 | CSc1nnc(C2CCCN(CC(=O)Nc3ccccc3N3CCOCC3)C2)n1C(C)C (stereo unspecified) | -21.8%
24 | COc1ccc(CCn2c(NN=C3CCCC3)nc3c2c(=O)[nH]c(=O)n3C)cc1 | 14%
25 | COCc1cc(C)n(CC(=O)NCC2CCCO2)c(=O)c1C#N (stereo unspecified) | -7.89%
26 | CCN(CC)CCCNC(=O)c1c(O)c2cc(F)cc3c2n(c1=O)C(C)CC3 (stereo unspecified) | -10.8%

Row | Structure (SMILES) | inhibition
27 | NS(=O)(=O)c1ccc(NC(=O)/C=C/c2ccccc2Cl)cc1 | -11.9%
28 | NC(=NC(=O)c1ccccc1)C1=C(O)CCC1=O | -13.8%
29 | CC(=O)NS(=O)(=O)c1ccc2c(c1)Cc1cc(S(=O)(=O)NC(C)=O)ccc1-2 | 9.84%
30 | CN(C)S(=O)(=O)c1ccc(N2CCCC2)c(C(=O)Nc2cccc(F)c2)c1 | 8.36%
31 | CCOC(=O)CSC1=N/C(=C/c2ccc(-n3cncn3)cc2)C(=O)N1C(C)=O | 11.2%
32 | O=C(O)c1ccccc1C(=O)NC1=NN(c2ccccc2)CC1 | -6.24%
33 | O=C(CN(Cc1ccccc1)C(=O)c1ccc2c(c1)OCCO2)NCc1ccc2c(c1)OCO2 | 4.07%
34 | O=C(NCc1ccncc1)C1CCCN(S(=O)(=O)c2ccc(Br)cc2)C1 (stereo unspecified) | 2.98%
35 | CCNS(=O)(=O)c1ccc(CCC(=O)N2CCN(c3cc(Cl)ccc3C)CC2)cc1 | -4.58%
36 | CC(C)(C)c1ccc(Oc2ccc(N)cc2)cc1 | 80.6% (active)
37 | COc1ccccc1-n1nnnc1S(=O)(=O)Cc1ccc(Cl)cc1 | 47.7%
38 | CN(C)CCCn1c(N)c(C#N)c2nc(C#N)c(C#N)nc21 | -20%
39 | CC(C)N(C)C(=O)CCc1nnc(CCc2c[nH]c3ccccc23)o1 | 18.1%
40 | COc1ccc(Cn2c(-c3ccc(Cl)cc3)c[n+]3ccccc23)cc1 | -37.2%
41 | COC1=CC(=O)OC(C)(c2ccccc2)C1 (stereo unspecified) | -28%
42 | Cc1ccc(S(=O)(=O)N2C3C=CC(C3)C2C(=O)O)cc1 (stereo unspecified) | -13.6%
43 | C/C=C/C(=O)Nc1ccc(N2CCN(c3ccc(C(F)(F)F)cn3)CC2)nc1 | -9.09%
44 | Cn1c(N)c(C(=O)COC(=O)COc2ccc(Cl)cc2)c(=O)n(C)c1=O | 4.34%
45 | CC1CCCCC1NC(=O)NC(=O)COC(=O)C1=NN(c2ccccc2)C(=O)CC1 (stereo unspecified) | -11.1%
46 | CCn1nc(C(=O)NNS(=O)(=O)c2cc(/C=C/C(=O)O)cc(OC)c2OC)c2ccccc2c1=O | 11.4%
47 | CC(C)(C)Nc1nc(-c2ccccn2)nc2ccccc12 | 85% (active)
48 | CCNC(=O)NNC(=O)C1CC(c2cccs2)=NO1 (stereo unspecified) | 19.8%
49 | COC(=O)c1ccc(CSc2ccc(S(=O)(=O)N3CCCCC3)cn2)cc1 | 0.83%
50 | Cc1noc(C)c1NC(=O)Nc1cccc2c1O[C@H](CN(C)S(=O)(=O)c1c(C)noc1C)[C@@H](C)CN([C@H](C)CO)C2=O | -28.3%
51 | CCOC(=O)C(C)Oc1cccc2c(=O)n(CC(=O)NCCc3ccc(OC)c(OC)c3)ccc12 (stereo unspecified) | 3.91%
52 | CC[C@H]1CN2CCc3cc(OC)c(OC)cc3[C@@H]2C[C@@H]1C[C@H]1NCCc2cc(OC)c(OC)cc21 | 103% (active)

Row | Structure (SMILES) | inhibition
53 | CC12CN(NC(=O)c3ccc(Cl)cc3)C3(C#N)CC1CCC23C (stereo unspecified) | 8.96%
54 | CCN(CC(=O)NCc1cccs1)C(=O)c1ccc(OC)c(S(=O)(=O)N2CCOCC2)c1 | -9.13%
55 | CCCCN(C=O)c1c(CC)nc2c(OCCC3CCCCC3)cccn12 | -7.2%
56 | CCN(CC)S(=O)(=O)c1cccc(C(=O)NCC(=O)OCC(=O)NCc2ccccc2)c1 | 1.85%
57 | N/C(=N\S(=O)(=O)c1cc(C(F)(F)F)cc(C(F)(F)F)c1)c1cccs1 | 10.3%
58 | CCc1nc2c(OCc3ccc(F)c(F)c3)cccn2c1N(C)C(=O)c1ccco1 | -12.9%
59 | CCC(C)(C)NC(=O)C(c1cccn1C)N(Cc1ccc(C)cc1)C(=O)Cn1nnc2ccccc21 (stereo unspecified) | 22.9%
60 | COC(=O)C(C(=O)Nc1cccc(Cl)c1C)C1CCCC1 (stereo unspecified) | 1.94%
61 | C[n+]1cc(-c2ccccc2)oc1-c1ccccc1 | -30.6%
62 | O=C(CC(O)(C(F)(F)F)C(F)(F)F)Nc1ccc(Cl)c(Cl)c1 | 100% (active)
63 | COc1cc(OC)c2c(c1)OC(=O)CC2c1cc(OC)c(OC)c(OC)c1 (stereo unspecified) | 2.48%
64 | CC1CC(c2ccccc2)n2nc(NC(=O)c3cccs3)nc2N1 (stereo unspecified) | 5.57%
65 | COc1ccc(C)cc1NC(=O)CSc1cccc[n+]1[O-] | -14.4%
66 | Cc1cccc(C(=O)C(O)(c2ccccc2)C2CCCCC2=O)c1 (stereo unspecified) | -15.3%
67 | COC(=O)c1cccc(C(=O)N2CCC(CCC(=O)NCc3ccc(F)cc3)CC2)c1 | 11.6%
68 | [2H]C(CCOS(N)(=O)=O)c1ccccc1 (stereo unspecified) | 3.1%
69 | COc1ccc(Cl)cc1NS(=O)(=O)c1cccc(C(=O)NCC2CCCO2)c1 (stereo unspecified) | 10.9%
70 | CC1C=CCC2C(=O)N(c3cccc(C(=O)N4CCCCCC4)c3)C(=O)C12 (stereo unspecified) | 6.85%
71 | CCCOc1ccc(CN(CCO)CCO)cc1C(=O)OC | 23.4%
72 | COc1ccc2c(c1)c(=Cc1ccc(N(C)C)cc1)c1cc(-c3ccccc3)[n+](C)n12 | 91.5% (active)
73 | COc1ccc(OCCn2ccnc2C)cc1 | 10.9%
74 | CC(C)=NN1C(=O)c2ccccc2NC1(C)C | -62.5%
75 | COc1ccc(C2CC(=O)Oc3ccc(C(C)(C)C)cc32)cc1 (stereo unspecified) | 21.2%
76 | CCCCCN(C(=O)NC(=O)Nc1cccc(C)c1C)S(C)(=O)=O | -7.26%
77 | CCc1ccc(NC(=O)CCNS(=O)(=O)c2cccs2)cc1 | -12.4%
78 | CCOc1ccc(NS(=O)(=O)c2cc(C)c(C)cc2C)cc1 | 0.32%

Row | Structure (SMILES) | inhibition
79 | COc1cccc(CNS(=O)(=O)c2cc3c(cc2C)n(C)c(=O)c(=O)n3C)c1 | 1.81%
80 | CCOCCCNC(=O)c1cn(CC(C)C)c(=O)c2c1c1ccccc1n2C | 0.96%
81 | O=C(Nc1ccc([N+](=O)[O-])cc1)C1(c2ccccc2)CCOCC1 | -9.79%
82 | Cc1c(Cl)cnc(NC(=O)COC(=O)C2CCCC2)c1Cl | 1.2%
83 | CCc1c(O)cc2n(c1=O)-c1ccccc1C2(C)C | 6.01%
84 | CCOc1ccc(Br)cc1S(=O)(=O)Nc1ccc(C(=O)OC(C)C(=O)N(C)c2ccccc2)cc1 (stereo unspecified) | -9.98%
85 | CC[C@H](C)[C@@H](C(=O)N1CCNCC1)n1cc([C@@H](N)Cc2ccc(O)cc2)nn1 | 5.8%
86 | CC(c1cccnc1)N(CCN(C)C)C(=O)Nc1ccc(Cl)c(Cl)c1 (stereo unspecified) | -1.18%
87 | O=[N+]([O-])c1ccc2c(c1)C(O)n1nc(-c3ccccc3)nc1S2 (stereo unspecified) | -9.43%
88 | Cc1ccc(S(=O)(=O)N2CC[C@H]3[C@@H](C2)C(=O)C[C@@H](c2ccccc2)N3S(=O)(=O)c2ccc(C)cc2)cc1 | -11.8%
89 | O=C(Nc1ccc(Cl)c(Cl)c1)N1CC=C(c2ccccc2)CC1 | -22.6%
90 | CCCCn1c(=S)[nH]c2ncccc2c1=O | 0.69%
91 | Cn1cnc(S(=O)(=O)N2C[C@@H](O)COC[C@@H]3O[C@H](CC(=O)NC4CCC4)CC[C@H]32)c1 | -18.2%
92 | O=C(NC(Nc1nc2ccc([N+](=O)[O-])cc2s1)(C(F)(F)F)C(F)(F)F)c1ccccc1 | 97.9% (active)
93 | OCC(O)CN(c1ccccc1)c1ccccc1 (stereo unspecified) | 9.64%
94 | CC1CC(C)(C)CC2(C1)NC(=O)N(CC(=O)Nc1nccs1)C2=O (stereo unspecified) | -13.1%
95 | CCOc1ccc(N2CC(C(=O)N/N=C/c3sccc3C)CC2=O)cc1 (stereo unspecified) | 3.97%
96 | CN(CCc1ccccn1)C(=O)c1ccc(OC2CCN(Cc3ccccn3)CC2)cc1 | -11.4%
97 | COc1ncnc2c1N=C1CC(C)(C)CC(N)=C1S2 | 22.7%
98 | Cc1ccc(NC(=O)CSc2sc3c(O)cc(=O)[nH]c3c2C#N)cc1C | 6.61%
99 | CC[C@@H]1CC2=C(C(=O)OC(C)(C)O2)[C@@H](CC)O1 | 13.2%
100 | COC(=O)C1=NN(c2ccccc2)C2C(=O)N(c3ccccc3OC)C(=O)C12 (stereo unspecified) | 10%
101 | O=S(=O)(c1ccc(F)cc1)N1CCN(Cc2ccccc2C(F)(F)F)CC1 | 10.2%
